Results as given in PubChem BioAssay (EPA / NIEHS).
Results filed as inconclusive are left out. The source made the active and inactive calls. How the source made its calls, unless noted: active means hit-call score of the fitted dose curve at least 0.9, where 1 is the maximum; inactive means score below 0.9.

Experiments:
[1] = ATG_AP_1_CIS: Attagene CIS-FACTORIAL HepG2 Assay for human Activator Protein 1 (AP-1) (AID 2282931); details: HepG2 Attagene cis-factorial AP-1 reporter mRNA; actives raise or lower the signal
How it was run: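 We transfected HepG2 cells transiently with a set of cis-regulated reporter transcription units, dosed them for 24 h, and quantified reporter mRNA via RT-PCR and capillary electrophoresis, scoring gain or loss of signal relative to DMSO.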

[2] = ATG_FoxO_CIS: Attagene CIS-FACTORIAL HepG2 Assay for human Forkhead box O (FoxO) (AID 2282943); details: HepG2 Attagene cis-reporter, FoxO element, mRNA; actives raise or lower the signal
How it was run: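 Endogenous transcription factor activity read from multiplexed cis-promoter reporter transcripts in transiently transfected HepG2, 24 h after dosing. Reporter RNA measured via RT-PCR plus capillary electrophoresis of FAM-labeled products; gain or loss relative to DMSO.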

[3] = ATG_GATA_CIS: Attagene CIS-FACTORIAL HepG2 Assay for human GATA Binding Protein (AID 2282944); details: HepG2 GATA cis-element reporter, Attagene multiplex mRNA; actives raise or lower the signal
How it was run: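 Endogenous transcription factor activity was captured through cis-promoter-driven reporters in transfected HepG2 cells. After 24 h exposure, reporter transcripts were quantified by RT-PCR with fluorescent capillary electrophoresis, and responses fitted both directions against DMSO.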

[4] = ATG_ISRE_CIS: Attagene CIS-FACTORIAL HepG2 Assay for human Interferon Regulatory Factor 1 (IRF1) binding to an Interferon-Stimulated Response Element (ISRE) (AID 2282948); details: HepG2 ISRE cis-reporter (Attagene), mRNA transcription readout; actives raise or lower the signal
How it was run: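 Read-out: fluorescent RT-PCR products resolved by capillary electrophoresis, reporting endogenous transcription factor activity via ISRE-driven reporter mRNA in transfected HepG2 cells dosed for 24 h; gain or loss fitted relative to DMSO.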

[5] = ATG_M_06_CIS: Attagene CIS-FACTORIAL HepG2 Assay for M06 Transcription Factor (Internal Marker) (AID 2282950); details: HepG2 Attagene CIS-FACTORIAL M06 internal marker reporter; actives raise or lower the signal
How it was run: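 Steps: transfect HepG2 with multiplexed cis-element reporter constructs; dose chemical 24 h; extract RNA with DNase treatment; reverse-transcribe, PCR-amplify, 6-FAM label, HpaI digest; separate fragments by capillary electrophoresis. Activity fitted both directions versus DMSO.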

[6] = ATG_MRE_CIS: Attagene CIS-FACTORIAL HepG2 Assay for human Metal Responsive Element (MRE) (AID 2282954); details: HepG2 MRE cis-reporter transcription, Attagene multiplex; actives raise or lower the signal
How it was run: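 Multiplexed cis-reporter assay in human HepG2 liver cells, 24 h incubation with test chemical. Reporter transcripts measured by RT-PCR and capillary electrophoresis; values from bidirectional curve fitting versus DMSO.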

[7] = biological target: Paired box protein Pax-6 (Homo sapiens) (UniProt P26367); assay: ATG_Pax6_CIS: Attagene CIS-FACTORIAL HepG2 Assay for human Paired Box 6 (PAX6) (AID 2282956); details: HepG2 CIS-FACTORIAL PAX6 reporter transcription, RNA readout; actives raise or lower the signal
Paired box protein Pax-6 (Homo sapiens), sequence (P26367 whole entry, looked up): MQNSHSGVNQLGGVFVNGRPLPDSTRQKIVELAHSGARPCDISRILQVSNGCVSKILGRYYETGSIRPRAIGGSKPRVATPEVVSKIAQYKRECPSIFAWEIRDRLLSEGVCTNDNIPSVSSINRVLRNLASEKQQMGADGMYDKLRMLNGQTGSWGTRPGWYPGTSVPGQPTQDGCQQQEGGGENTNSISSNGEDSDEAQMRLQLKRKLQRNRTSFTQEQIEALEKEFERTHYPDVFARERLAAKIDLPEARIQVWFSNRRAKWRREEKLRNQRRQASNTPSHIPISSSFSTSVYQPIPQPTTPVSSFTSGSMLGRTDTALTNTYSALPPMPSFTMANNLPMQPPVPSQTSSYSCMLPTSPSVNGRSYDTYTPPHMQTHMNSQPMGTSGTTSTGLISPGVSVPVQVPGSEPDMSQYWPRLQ
How it was run: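 Readout: reporter transcript fluorescence after RT-PCR and capillary electrophoresis. Cells: HepG2, transiently transfected with cis-regulated MRTUs. Exposure 24 h. Gain or loss of signal fitted bidirectionally relative to DMSO.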

[8] = biological target: Transcription factor Sp1 (Homo sapiens) (UniProt P08047); assay: ATG_Sp1_CIS: Attagene CIS-FACTORIAL HepG2 Assay for human Specificity Protein 1 (Sp1) (AID 2282961); details: HepG2 Sp1 cis-reporter transcription, actives raise or lower the signal
Transcription factor Sp1 (Homo sapiens), sequence (P08047 whole entry, looked up): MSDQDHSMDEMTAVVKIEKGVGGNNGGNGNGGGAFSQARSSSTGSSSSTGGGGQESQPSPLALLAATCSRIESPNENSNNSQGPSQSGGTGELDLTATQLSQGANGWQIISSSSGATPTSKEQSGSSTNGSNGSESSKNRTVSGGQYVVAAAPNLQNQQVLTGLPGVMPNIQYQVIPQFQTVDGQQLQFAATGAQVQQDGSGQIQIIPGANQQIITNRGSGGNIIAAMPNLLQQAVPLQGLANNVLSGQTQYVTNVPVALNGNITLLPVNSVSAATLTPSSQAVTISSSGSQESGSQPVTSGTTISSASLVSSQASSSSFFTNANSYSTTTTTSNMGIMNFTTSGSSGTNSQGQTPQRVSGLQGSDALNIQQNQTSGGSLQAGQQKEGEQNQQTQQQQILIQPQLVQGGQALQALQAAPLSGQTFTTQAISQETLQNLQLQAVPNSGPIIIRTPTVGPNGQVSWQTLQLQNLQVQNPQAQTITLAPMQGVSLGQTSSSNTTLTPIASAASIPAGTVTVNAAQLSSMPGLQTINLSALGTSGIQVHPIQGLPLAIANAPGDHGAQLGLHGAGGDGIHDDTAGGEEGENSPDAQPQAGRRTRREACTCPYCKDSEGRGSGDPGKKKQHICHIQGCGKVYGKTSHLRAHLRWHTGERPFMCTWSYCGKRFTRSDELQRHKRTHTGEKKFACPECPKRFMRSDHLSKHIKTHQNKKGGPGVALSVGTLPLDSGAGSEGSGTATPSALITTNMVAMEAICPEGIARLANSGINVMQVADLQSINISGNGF
How it was run: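 Chemicals are dosed onto HepG2 cells transfected with multiple cis-promoter reporter constructs, and after 24 h reporter RNA is reverse-transcribed, PCR-amplified and resolved by capillary electrophoresis for fluorescence quantitation; activity is scored up or down against DMSO.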

[9] = ATG_SREBP_CIS: Attagene CIS-FACTORIAL HepG2 Assay for human Sterol Regulatory Element Binding (SREBP) (AID 2282962); details: HepG2 Attagene cis-factorial SREBP reporter, mRNA; actives raise or lower the signal
How it was run: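 Readout: fluorescent reporter-transcript peaks resolved by capillary electrophoresis after RT-PCR. Cells were human HepG2 carrying transfected cis-promoter reporter constructs, dosed for 24 h. Gain or loss of signal was fitted against DMSO controls.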

[10] = biological target: Signal transducer and activator of transcription 3 (Homo sapiens) (UniProt P40763); assay: ATG_STAT3_CIS: Attagene CIS-FACTORIAL HepG2 Assay for human Signal Transducer and Activator of Transcription 3 (STAT3) (AID 2282963); details: HepG2, Attagene cis-factorial STAT3 reporter transcription; actives raise or lower the signal
Signal transducer and activator of transcription 3 (Homo sapiens), sequence (P40763 whole entry, looked up): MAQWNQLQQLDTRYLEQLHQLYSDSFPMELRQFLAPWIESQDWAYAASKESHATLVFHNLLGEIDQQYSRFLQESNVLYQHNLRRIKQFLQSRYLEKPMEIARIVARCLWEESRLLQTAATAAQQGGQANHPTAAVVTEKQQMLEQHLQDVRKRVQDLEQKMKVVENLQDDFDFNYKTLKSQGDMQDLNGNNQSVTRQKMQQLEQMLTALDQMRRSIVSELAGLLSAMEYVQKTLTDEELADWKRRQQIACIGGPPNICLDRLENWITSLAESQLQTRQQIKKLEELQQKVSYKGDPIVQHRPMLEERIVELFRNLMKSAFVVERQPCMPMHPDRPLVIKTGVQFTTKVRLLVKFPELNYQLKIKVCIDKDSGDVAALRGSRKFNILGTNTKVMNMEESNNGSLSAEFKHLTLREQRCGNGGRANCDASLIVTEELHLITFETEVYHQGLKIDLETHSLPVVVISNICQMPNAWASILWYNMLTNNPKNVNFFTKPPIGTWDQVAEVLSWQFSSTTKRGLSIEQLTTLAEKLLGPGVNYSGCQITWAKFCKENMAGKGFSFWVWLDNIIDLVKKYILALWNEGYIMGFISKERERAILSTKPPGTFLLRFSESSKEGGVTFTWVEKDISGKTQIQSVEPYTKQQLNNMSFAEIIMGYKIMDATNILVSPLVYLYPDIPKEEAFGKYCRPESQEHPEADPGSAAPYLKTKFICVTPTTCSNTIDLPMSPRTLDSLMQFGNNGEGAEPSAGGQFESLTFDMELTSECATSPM
How it was run: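 Cis-factorial format: endogenous transcription factors in HepG2 drive transfected reporter units. After 24 h treatment, reporter RNA was reverse-transcribed, amplified, FAM-labelled and HpaI-digested before CE analysis; activity scored in both directions against DMSO.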

[11] = ATG_TAL_CIS: Attagene CIS-FACTORIAL HepG2 Assay for human TAL Basal Promoter (AID 2282966); details: HepG2 Attagene cis-factorial TAL promoter reporter; actives raise or lower the signal;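 further: background control endpoint measuring basal TAL promoter reporter mRNA not a specific factor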
How it was run: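 HepG2, transient MRTU transfection, 24 h compound exposure; RNA → oligo(dT) RT → PCR → 6-FAM primer extension → HpaI digest → CE fluorescence. Bidirectional curve fit vs DMSO. Background-control readout.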

[12] = biological target: X-box-binding protein 1 (Homo sapiens) (UniProt P17861); assay: ATG_Xbp1_CIS: Attagene CIS-FACTORIAL HepG2 Assay for human X-box Binding Protein 1 (XBP1) (AID 2282972); details: HepG2 XBP1 cis-element reporter, Attagene multiplex; actives raise or lower the signal
X-box-binding protein 1 (Homo sapiens), sequence (P17861 whole entry, looked up, the tested form may be a part): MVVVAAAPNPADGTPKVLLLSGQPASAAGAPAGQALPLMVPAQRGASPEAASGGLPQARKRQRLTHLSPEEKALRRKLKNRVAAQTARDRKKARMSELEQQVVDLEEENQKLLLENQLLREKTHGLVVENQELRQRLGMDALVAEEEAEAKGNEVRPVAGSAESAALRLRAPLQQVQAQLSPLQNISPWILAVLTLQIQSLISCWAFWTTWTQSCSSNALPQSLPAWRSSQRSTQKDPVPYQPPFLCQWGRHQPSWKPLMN
How it was run: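 Read-out: fluorescent reporter mRNA fragments resolved by capillary electrophoresis after RT-PCR. Human HepG2 liver cells carried transfected cis-promoter reporter units and were exposed to chemicals for 24 hours. Gain or loss of signal fitted relative to DMSO baseline.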

[13] = biological target: Transcriptional activator Myb (Homo sapiens) (UniProt P10242); assay: ATG_Myb_CIS: Attagene CIS-FACTORIAL HepG2 Assay for human Myeloblastosis (Myb) Proto-Oncogene Transcription Factor (AID 2282986); details: HepG2 Attagene CIS-FACTORIAL Myb reporter transcription; actives raise or lower the signal
Transcriptional activator Myb (Homo sapiens), sequence (P10242 whole entry, looked up): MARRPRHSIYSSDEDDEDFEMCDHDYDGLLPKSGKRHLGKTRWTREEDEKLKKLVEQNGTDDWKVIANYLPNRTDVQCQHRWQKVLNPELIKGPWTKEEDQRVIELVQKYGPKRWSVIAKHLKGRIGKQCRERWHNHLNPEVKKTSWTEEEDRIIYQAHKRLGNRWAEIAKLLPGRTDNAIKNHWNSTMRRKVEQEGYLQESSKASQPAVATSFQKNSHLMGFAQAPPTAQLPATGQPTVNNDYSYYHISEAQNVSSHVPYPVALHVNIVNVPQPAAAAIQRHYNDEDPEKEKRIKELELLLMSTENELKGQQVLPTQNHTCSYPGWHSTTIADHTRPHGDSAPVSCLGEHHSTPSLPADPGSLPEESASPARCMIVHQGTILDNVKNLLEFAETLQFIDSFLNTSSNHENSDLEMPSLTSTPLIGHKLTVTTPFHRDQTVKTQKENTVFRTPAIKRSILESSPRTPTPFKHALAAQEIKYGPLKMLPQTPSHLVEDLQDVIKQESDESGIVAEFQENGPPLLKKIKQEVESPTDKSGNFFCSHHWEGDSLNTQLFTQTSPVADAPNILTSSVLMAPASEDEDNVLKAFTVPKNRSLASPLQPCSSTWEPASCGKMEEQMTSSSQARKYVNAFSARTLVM
How it was run: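 Using HepG2 liver cells bearing transiently transfected cis-promoter reporter constructs, the assay measures induction or loss of reporter mRNA after 24 hours of dosing. Detection used fluorescently labeled RT-PCR products separated by capillary electrophoresis.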

[14] = biological target: Nuclear respiratory factor 1 (Homo sapiens) (UniProt Q16656); assay: ATG_NRF1_CIS: Attagene CIS-FACTORIAL HepG2 Assay for human Nuclear Respiratory Factor 1 (NRF1) Orphan Gene (AID 2282987); details: HepG2 NRF1 cis-element reporter, Attagene multiplex; actives raise or lower the signal
Nuclear respiratory factor 1 (Homo sapiens), sequence (Q16656 whole entry, looked up): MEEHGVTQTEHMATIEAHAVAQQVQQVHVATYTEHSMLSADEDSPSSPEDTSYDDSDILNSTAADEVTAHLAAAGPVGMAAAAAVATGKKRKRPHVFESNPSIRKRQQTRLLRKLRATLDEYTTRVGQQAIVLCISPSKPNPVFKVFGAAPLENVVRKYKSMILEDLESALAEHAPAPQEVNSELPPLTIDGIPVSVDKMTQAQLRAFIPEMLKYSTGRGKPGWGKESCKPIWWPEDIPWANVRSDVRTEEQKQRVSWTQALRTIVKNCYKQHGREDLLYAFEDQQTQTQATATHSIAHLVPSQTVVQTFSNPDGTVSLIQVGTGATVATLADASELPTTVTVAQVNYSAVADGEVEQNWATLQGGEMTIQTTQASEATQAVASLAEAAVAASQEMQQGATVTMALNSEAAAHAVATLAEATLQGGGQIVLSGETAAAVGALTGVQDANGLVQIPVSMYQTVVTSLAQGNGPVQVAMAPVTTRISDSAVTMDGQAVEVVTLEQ
How it was run: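 Reporter mRNA induction or loss in HepG2 cells after 24 h dosing; cis-regulated reporter constructs report endogenous transcription-factor activity. Quantified by RT-PCR/capillary electrophoresis fluorescence, DMSO-referenced.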

[15] = ATG_NFI_CIS: Attagene CIS-FACTORIAL HepG2 Assay for human Nuclear Factor I (NFI) (AID 2282989); details: HepG2 cis-regulatory reporter, NFI response element transcription; actives raise or lower the signal
How it was run: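 HepG2, transient MRTU, 24 h exposure; RNA→cDNA→PCR→FAM label→HpaI→CE fluorescence. Bidirectional fit, DMSO = baseline.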

[16] = ATG_NRF2_ARE_CIS: Attagene CIS-FACTORIAL HepG2 Assay for human Nuclear Factor Erythroid 2 Related Factor 2 (NFR2) response to Antioxidant Response Elements (ARE) (AID 2282992); details: HepG2 Attagene ARE/NRF2 reporter, transcription factor activity; actives raise or lower the signal;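 on AC50: reporter mRNA level measured by RT-PCR and capillary electrophoresis fluorescence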
How it was run: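 Readout: reporter mRNA quantified by RT-PCR plus FAM-labelled primer extension, HpaI digestion and capillary electrophoresis, 24 h after dosing transfected HepG2 cells. Gain or loss of signal is fitted bidirectionally against DMSO baseline.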

[17] = ATG_Oct_MLP_CIS: Attagene CIS-FACTORIAL HepG2 Assay for human Octamer-Binding Transcription Factor (Oct) (AID 2282993); details: HepG2 Attagene cis-factorial Oct reporter, mRNA; actives raise or lower the signal
How it was run: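 Multiplexed cis-reporter assay in human liver HepG2 cells, 24 h incubation. Reporter RNA amplified and labelled, then resolved by capillary electrophoresis; DMSO serves as negative control and baseline.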

[18] = biological target: Cellular tumor antigen p53 (Homo sapiens) (UniProt P04637); assay: ATG_p53_CIS: Attagene CIS-FACTORIAL HepG2 Assay for human p53 Transcription Factor (AID 2282994); details: HepG2 p53 cis-element reporter, Attagene mRNA; actives raise or lower the signal
Cellular tumor antigen p53 (Homo sapiens), sequence (P04637 whole entry, looked up): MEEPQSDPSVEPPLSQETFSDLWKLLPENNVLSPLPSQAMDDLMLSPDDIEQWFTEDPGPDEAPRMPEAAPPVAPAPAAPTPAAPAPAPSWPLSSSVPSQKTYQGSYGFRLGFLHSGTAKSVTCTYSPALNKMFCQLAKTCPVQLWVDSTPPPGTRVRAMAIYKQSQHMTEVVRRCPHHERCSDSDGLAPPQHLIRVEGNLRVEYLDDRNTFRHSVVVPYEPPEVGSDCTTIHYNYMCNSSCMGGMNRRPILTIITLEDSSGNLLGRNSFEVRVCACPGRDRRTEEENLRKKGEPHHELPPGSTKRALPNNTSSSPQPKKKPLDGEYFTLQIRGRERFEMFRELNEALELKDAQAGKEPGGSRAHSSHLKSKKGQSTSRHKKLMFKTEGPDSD
How it was run: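 Read-out: reporter mRNA by RT-PCR plus capillary electrophoresis with fluorescence detection. Human HepG2 liver cells carried transfected multi-reporter cis-element constructs, dosed 24 h. Gain or loss of signal fitted bidirectionally against DMSO control.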

[19] = biological target: bovine Estrogen Receptor (ER), ESR1 (gene 407238) (UniProt P49884); assay: NVS_NR_bER: NovaScreen (NVS) Nuclear Receptor Binding Assay for bovine Estrogen Receptor (ER) (AID 2283345; active means hit-call score of the fitted dose curve at least 0.9, where 1 is the maximum;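 further: actives lower the bound radioligand count which means they displace the ER ligand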)
bovine Estrogen Receptor (ER), ESR1 (gene 407238), sequence (P49884 whole entry, looked up): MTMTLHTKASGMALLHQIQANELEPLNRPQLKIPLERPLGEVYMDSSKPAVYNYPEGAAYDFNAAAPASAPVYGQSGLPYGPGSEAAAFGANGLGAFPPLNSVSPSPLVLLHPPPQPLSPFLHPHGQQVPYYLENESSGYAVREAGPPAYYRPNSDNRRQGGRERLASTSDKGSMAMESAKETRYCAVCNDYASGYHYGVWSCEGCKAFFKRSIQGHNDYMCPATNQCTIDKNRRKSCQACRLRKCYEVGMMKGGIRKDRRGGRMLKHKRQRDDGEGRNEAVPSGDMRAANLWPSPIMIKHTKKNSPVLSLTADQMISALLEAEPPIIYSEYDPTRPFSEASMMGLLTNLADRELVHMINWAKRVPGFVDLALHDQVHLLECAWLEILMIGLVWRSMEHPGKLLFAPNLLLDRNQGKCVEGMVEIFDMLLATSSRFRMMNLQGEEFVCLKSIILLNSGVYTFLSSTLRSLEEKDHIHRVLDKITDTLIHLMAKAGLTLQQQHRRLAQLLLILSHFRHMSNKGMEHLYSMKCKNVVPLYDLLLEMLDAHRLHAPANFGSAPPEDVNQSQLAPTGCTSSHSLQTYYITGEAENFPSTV
How it was run: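 Scintillation counting of displaced radioligand gave the readout; bovine uterine membrane extract supplied the receptor. Measured 18 h post-dose, normalized to DMSO baseline. Single 25 uM duplicate screen preceded concentration-response follow-up.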

[20] = read-out: CD40, CD40 (gene 958); assay: BSK_SAg_CD40: BioMAP Diversity Plus: SAg Assay for CD40 Biomarker Activity (AID 2283088); details: primary human HUVEC with PBMC; actives raise or lower the signal
How it was run: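 HUVEC/PBMC co-culture, 24 h post-dose; CD40 by ELISA, fluorescence intensity; bidirectional fit vs DMSO negative control.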

Measured: AC50

CCCCCCCCCCCCCC
inactive: [1] | [2] | [3] | [4] | [5] | [6] | [7] | [8] | [9] | [10] | [11] | [12] | [13] | [14] | [15] | [16] | [17] | [18]

CC1(O)CSC(C)(O)CS1 (stereo not given)
inactive: [19]

CCC(C)NC(N)=O (stereo not given)
inactive: [1] | [2] | [3] | [4] | [5] | [6] | [7] | [8] | [9] | [10] | [11] | [12] | [13] | [14] | [15] | [16] | [17] | [18]

CC(C)C1OCCN1CCOC(=O)NCCCCCCNC(=O)OCCN1CCOC1C(C)C (stereo not given)
inactive: [20]

COC(=O)c1ccccc1
inactive: [1] | [2] | [3] | [4] | [5] | [6] | [7] | [8] | [9] | [10] | [11] | [12] | [13] | [14] | [15] | [16] | [17] | [18]

CCCCCCCCCCC1CO1 (stereo not given)
inactive: [2] | [3] | [4] | [5] | [7] | [10] | [11] | [12] | [13] | [14] | [15] | [17] | [18]
active: [1] 164 µM | [6] 152 µM | [8] 154 µM | [9] 100 µM | [16] 128 µM | [20] 20 µM

Nc1nc(N)c2nc(-c3ccccc3)c(N)nc2n1
inactive: [19]

Oc1ccc2c(c1)Cc1ccccc1-2
active: [19] 36.3 µM

CC(O)(c1ccc(Cl)cc1)c1ccc(Cl)cc1
inactive: [19]

CCCCCCCCCCCCN(CCO)CCO
inactive: [19]

COc1ccc(COC=O)cc1
inactive: [19]

CCCCCCC/C=C/C=O
inactive: [19]

CNC(=O)Nc1ccc(Cl)c(Cl)c1
inactive: [19]

Cc1cccc(NC(=S)N(C)C)c1
inactive: [19]

O=S(=O)(O)c1cc(Cl)c(Cl)cc1Cl
inactive: [19]

CCC(=O)C(=O)CC
inactive: [19]
